# Compound activity (PubChem BioAssay)
# The list is not random: actives were taken first. Their share in the collection is about 1.3%.
# BH1578 lux ind: inducers of Vibrio cholerae quorum light production without autoinducers; V. cholerae BH1578 lux reporter, luminescence, 6 h; activation, % at 18.7 µM; hit rate 0.16% among 350,000; AID 588436; in the data active = activation mostly above about 9.7%, no sharp cut-off
# PriA SSB inh: inhibitors of Klebsiella pneumoniae PriA binding to SSB C-terminal tail. AlphaScreen SSBct-PriA binding, biotinylated peptide. inhibition, % at 33 µM. hit rate 0.6% among 430,000; in the data active = inhibition mostly above about 37%, no sharp cut-off; inactive = mostly below about 20%;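 also: plate controls were negative control peptide for no effect and reference peptide for full effect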
# 3CLpro inhibitor: SARS-CoV 3CLpro protease inhibition | P0C6X7 | recombinant SARS-CoV 3CLpro, quenched FRET peptide cleavage | inhibition, % at 6 µM | hit rate 0.14% among 290,000 | AID 1706; in the data active = inhibition above about 12%
# VHR inh abs: blocks human VHR1 dual specificity phosphatase | inhibition, % at 13.3 µM | AID 1654 | recombinant VHR phosphatase, pNPP absorbance | hit rate 0.52% among 290,000 | P51452; in the data active = inhibition above about 50%
# Target sequence (P51452 whole entry, looked up): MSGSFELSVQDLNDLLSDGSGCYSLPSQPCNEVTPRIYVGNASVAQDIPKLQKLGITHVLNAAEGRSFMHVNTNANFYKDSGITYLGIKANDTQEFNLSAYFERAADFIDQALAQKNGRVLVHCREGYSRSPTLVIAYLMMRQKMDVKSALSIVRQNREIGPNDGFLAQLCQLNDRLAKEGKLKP
# CCHF vOTU inh: CCHFV vOTU protease inhibition; Pep-AMC fluorescence; inhibition, % at 11.5 µM; hit rate 0.55% among 370,000; AID 651958; in the data active = inhibition above about 30%; also: 0% = vehicle wells with enzyme and 100% = no enzyme wells
# TcdB GH inh: TcdB glycohydrolase inhibition; inhibition, % at 9.99 µM; P18177; hit rate 0.24% among 350,000; TcdB glycohydrolase enzymatic assay, plate reader; in the data active = inhibition above about 10%
# An asterisk follows results filed as active; i = inactive; x = no result given; ! = a repeat was not active.
SMILES,BH1578 lux ind,PriA SSB inh,3CLpro inhibitor,VHR inh abs,CCHF vOTU inh,TcdB GH inh
CCN(CC)c1ccc(C=NNC(=O)c2nnn(-c3nonc3N)c2C(C)C)c(O)c1,x,2,x,x,x,x
C[C@H](CO)N1C[C@H](C)[C@@H](CN(C)C(=O)Nc2ccc(C(F)(F)F)cc2)Oc2c(NS(=O)(=O)c3cn(C)cn3)cccc2C1=O,i,3,x,x,6,13*!
CC1=CC(C)(C)Nc2ccccc21,0,53*!,-7,18,7,1
CCSc1nnc(NC(=O)C2(C)Cc3ccccc3C(=O)O2)s1 (stereo not drawn),i,-4,-2,6,-2,x
COc1ccc(C)cc1NCc1ccc([N+](=O)[O-])cc1,1,40*,-8,-28,-10,-2
COc1ccccc1NC(=O)CSc1nnc(-c2ccccc2)n1Cc1ccco1,x,55*,x,x,x,x
COc1ccccc1-n1c(SCC(=O)O)nc2c(sc(=S)n2-c2ccc(C)c(C)c2)c1=O,i,-3,4,-16,-3,11*
O=C(CSc1nnc(NC(=O)C2CC2)s1)Nc1ccc(C(F)(F)F)cc1,x,-15,x,x,x,x
C=CCN=c1scc(-c2ccccc2)n1/N=C/c1ccccn1,i,i,3,15,-5,2
Cc1cc(C)c(Nc2n[nH]c(=S)s2)cc1C,-5,x,x,x,-5,1
CCOC(=O)c1cnn2ccc(NC(=O)c3cccn(C)c3=O)cc12,x,-3,x,x,x,x
CCOC(=O)c1c(C)c(P(=S)(N2CCOCC2)N2CCOCC2)n(C)c1C,0,-10,2,19,-3,x
O=S(=O)(c1ccc(F)cc1)N1CCN(Cc2nnc(-c3ccccc3)o2)CC1,i,-9,x,x,1,1
O=C(c1ccc2nc[nH]c2c1)N1CC(c2nc(-c3ccco3)no2)C1,x,-19,x,x,x,x
CCc1nnc(NC(=O)CCC(=O)N2CCN(Cc3ccc(C)cc3C)CC2)s1,0,-15,-1,56*,5,1
Cc1cc([N+](=O)[O-])c2[nH]c(C(=O)N/N=C/c3ccccc3C(=O)O)c(-c3ccccc3)c2c1,i,x,-2,90*,-13,x
Cc1nc2c([nH]1)CC(C(=O)NCc1cccs1)CC2 (stereo not drawn),x,-5,x,x,x,x
COc1cc2cc(CN(Cc3nnnn3Cc3ccco3)C3CCCCC3)c(=O)[nH]c2cc1OC,33*,-9,5,-11,-5,x
Cn1c(C(=O)c2ccccc2)nc2ccccc21,i,-16,1,6,1,2
Cc1cc(C(=O)NNc2ccc(C)c(C)c2)no1,-1,-8,4,13,17,61*
CC1=C(C(=O)N2CCOCC2)C(c2ccc(OC(F)F)cc2)NC(=S)N1c1ccccc1 (stereo not drawn),i,-20,0,53*,1,0
CN1C(=O)c2cc(NC(=O)c3cccc(F)c3)ccc2OC[C@H]2O[C@@H](CC(=O)NCC3CCCCC3)CC[C@@H]21,x,x,x,x,x,0
O=C1OC2(CCN(C(=O)c3cc(-c4ccc(F)cc4)c[nH]3)CC2)c2ccccc21,x,4,x,x,x,x
Cc1ccc(CCC(=O)Nc2ccc(Cl)c([N+](=O)[O-])c2)o1,x,48*,x,x,x,x
O=C(NCC1CCCO1)C1CCCN(S(=O)(=O)c2ccc(Cl)cc2)C1 (stereo not drawn),0,-14,-1,50*,5,1
SMILES,BH1578 lux ind,PriA SSB inh,3CLpro inhibitor,VHR inh abs,CCHF vOTU inh,TcdB GH inh
Cc1ccc(N2C(=O)CC(N3C(=O)/C(=C/c4cccc([N+](=O)[O-])c4)SC3=S)C2=O)cc1 (stereo not drawn),x,-9,x,x,x,x
CCC1(CC)Cc2ccccc2-c2nc(-c3ccccc3)oc(=O)c21,32*,-7,-1,-10,x,x
Cc1ccccc1CS(=O)(=O)Cc1ccc(C(=O)N2CCC3(CC2)OCCO3)o1,-1,-1,-6,51*,1,1
COC(=O)C1C(O)=C(C=Nc2ccccc2)C(=O)CC1(C)C (stereo not drawn),0,-9,2,15,5,2
COc1ccc(Nc2oc(COc3ccc(Cl)cc3)nc2C#N)cc1,0,41*,2,3,18,x
Cc1cc(C)nc(NC(N)=NCCc2ccccc2)n1,i,-3,x,x,10,10*
CN=c1sc(C(=O)Nc2ccccc2)c(C)n1C,0,-3,9,-6,-6,1
CCn1c(O)c(N=N)c2ccccc21,0,5,-2,3,19,-1
Cc1nc(CSc2nnc(-c3ccccc3)o2)cs1,x,-9,x,x,x,x
Fc1ccccc1-c1n[nH]c(=S)o1,x,-12,x,x,x,x
CC(C)[C@H](NC(N)=O)C(=O)NCCc1ccc(Cl)cc1,i,39*,-1,12,1,0
Cc1cccnc1NC(=O)C1CC(=O)N(c2ccc3c(c2)OCCO3)C1 (stereo not drawn),-1,0,x,x,3,1
COc1cccc(CNC(=O)C2CCC(CNS(=O)(=O)c3cccc4cccnc34)CC2)c1 (stereo not drawn),i,-4,-5,56*,12,2
O=C(O)COc1ccccc1C=NNc1ccc(S(=O)(=O)N2CCOCC2)cc1[N+](=O)[O-],x,0,x,x,x,x
CC1(C)CC(=O)C(C=Nc2ccccn2)=C(O)C1,x,2,x,x,x,x
Cc1cc(C(F)(F)F)nc(CCNC(=O)c2cccc3ccccc23)n1,x,-10,x,x,x,x
CCC(=O)Nc1ccc(S(=O)(=O)NCCCn2ncccc2=O)cc1,x,-12,x,x,x,x
COc1ccc(Br)cc1C(=O)Nc1ccc(O)cc1,-3,-2,-4,-8,-11,24*
COc1ccc(C2(c3ccc(OC)cc3)NC(=O)N(CC(=O)Nc3cc(C)ccc3OC)C2=O)cc1,i,-2,0,57*,13,1
CCOC(=O)C1=C(N)N2C(=O)CSC2=C(C(=O)OC)C1,60*,-1,-1,22,-2,x
CCOC(=O)c1oc2ccccc2c1NC(=O)CSCc1ccccc1,x,-48,x,x,x,x
CC(=NNC(=S)Nc1ccccc1)c1ccccn1,i,x,x,x,1,-11
COc1ccc(C(C)(C)C)cc1NC(=O)COC(=O)c1cc(SC)ccc1Cl,0,-33,1,-18,20,-5
O=C(NC1CC(=O)N(C2CC2)C1)c1cnccn1 (stereo not drawn),x,-2,x,x,x,x
C/C(=N/N=C(\C)c1ccccc1O)c1ccccc1O,i,x,1,24,-4,4
SMILES,BH1578 lux ind,PriA SSB inh,3CLpro inhibitor,VHR inh abs,CCHF vOTU inh,TcdB GH inh
O=[N+]([O-])c1ccc(-c2nc(Cl)c3c(n2)CCCC3)o1,30*,x,x,x,18,2
CCS(=O)(=O)c1nc(S(=O)(=O)c2ccc(Cl)cc2)c(N2CCC(C(N)=O)CC2)s1,i,-6,4,56*,10,1
N#Cc1ccc(COC(=O)c2cccnc2Cl)cc1,0,-6,-1,59*,-2,2
Cc1ccc(S(=O)(=O)N(C)S(=O)(=O)c2ccc(C#N)cc2)cc1,x,x,6,53*,x,x
C[C@H]1C=C(C(=O)NCc2nc3ccccc3[nH]2)O[C@@H](OCc2ccc(CO)cc2)C1,1,-10,x,22,-6,11*!
C/C(=N/NS(=O)(=O)c1cccc([N+](=O)[O-])c1)c1c[nH]c2ccccc12,0,x,2,14,2,-1
COCCNC(=O)Cn1c(CO)cnc1SCC(=O)Nc1ccc(C(N)=O)cc1,x,-6,x,x,x,x
